The nature of assay [1]: small molecules captured by biotinylated probe aFSTL3 – biochemical, small-molecule microarray, fluorescence 635/667, stem cell growth factor project, primary screen (AID 1064).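 Note: measures binding of the biotinylated anti-FSTL3 antibody to printed compounds.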 Particulars: higher = more signal.
Assay [2] is described as follows: binders from COS7 lysate, DM2A8 probe, primary screen, torsin A project, cell lysate, small-molecule microarray, fluorescence 635/667 (AID 1065). Particulars: higher = more signal, COS7 lysate expressing mutant human TOR1A.
Assay [3] is described as follows: small molecules captured by biotinylated probe aFGF2 – biochemical, small-molecule microarray, fluorescence 635/667, stem cell growth factor project, primary screen (AID 1067).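 Note: measures binding of biotinylated aFGF2 protein to printed compounds on slides; z-score merges feature fluorescence and signal-to-noise across triplicate slides.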 Particulars: higher = more signal.
Assay [4] can be described thus: small molecules captured by biotinylated probe aFGF10 – biochemical, small-molecule microarray, fluorescence 635/667, stem cell growth factor project, primary screen (AID 1071).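 Note: score merges 667 nm spot intensity and signal to noise from triplicate slides.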 Particulars: higher = more signal.
The target of assay [5] is Neurogenic locus notch homolog protein 2 (Homo sapiens) (UniProt Q04721). As to the kind of experiment: small molecules binding Notch2 protein – biochemical, small-molecule microarray, 635 nm fluorescence, stem cell growth factors, primary screen (AID 1073). Particulars: higher = more signal.
The target of assay [6] is Pro-neuregulin-1, membrane-bound isoform (Homo sapiens) (UniProt Q02297). The assay is described as follows: small molecules binding neuregulin-1 protein – biochemical, small-molecule microarray, fluorescence 635/667, psychiatric disease protein project, primary screen (AID 1075).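 Note: score combines 667 nm spot fluorescence with signal to noise.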 Particulars: NRG1 binding, 635 nm fluorescence, higher = more signal.
Chain of Pro-neuregulin-1, membrane-bound isoform (Homo sapiens) (Q02297 whole entry, looked up, the tested form may be a part, canonical isoform): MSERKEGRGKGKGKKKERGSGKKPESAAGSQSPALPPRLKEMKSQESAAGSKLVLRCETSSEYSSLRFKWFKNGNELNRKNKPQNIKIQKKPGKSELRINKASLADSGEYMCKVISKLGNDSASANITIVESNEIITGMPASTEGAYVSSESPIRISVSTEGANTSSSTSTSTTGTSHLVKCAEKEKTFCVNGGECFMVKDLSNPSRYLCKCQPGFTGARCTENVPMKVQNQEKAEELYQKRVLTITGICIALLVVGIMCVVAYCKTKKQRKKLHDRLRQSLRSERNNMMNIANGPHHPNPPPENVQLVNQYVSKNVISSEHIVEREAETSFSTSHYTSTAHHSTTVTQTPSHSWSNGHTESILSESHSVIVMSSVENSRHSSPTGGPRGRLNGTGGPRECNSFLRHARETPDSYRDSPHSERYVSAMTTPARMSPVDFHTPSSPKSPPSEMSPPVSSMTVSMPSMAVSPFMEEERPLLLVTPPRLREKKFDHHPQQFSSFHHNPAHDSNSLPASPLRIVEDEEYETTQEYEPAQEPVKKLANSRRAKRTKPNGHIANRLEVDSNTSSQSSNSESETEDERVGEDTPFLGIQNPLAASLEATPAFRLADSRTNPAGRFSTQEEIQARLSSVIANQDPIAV
Assay [7] has as its system Neuregulin-1 EGF-like domain. As to the kind of experiment: small molecules binding NRG1 EGF domain – biochemical, small-molecule microarray, 635 nm fluorescence, primary screen (AID 1081).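 Note: binding of the protein to compounds printed on small-molecule microarray slides.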 Particulars: higher = more signal.
Assay [8] can be described thus: FRG1 expression reporter modulators in myotubes – cell-based, C2C12 myotubes, firefly/Renilla luciferase, luminescence, FRG1 inhibition for FSHD, primary screen (AID 1084). Particulars: FRG1 promoter luciferase, higher = more signal, called active from +8 up or from −8 down.
The nature of assay [9]: small molecules captured by biotinylated probe aFST – biochemical, small-molecule microarray, fluorescence 635/667, stem cell growth factor project, primary screen (AID 1086).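 Note: score merges 667 nm fluorescence with signal-to-noise of each printed compound spot.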 Particulars: higher = more signal.
Assay [10] is described as follows: binders of probe aHhip on microarray, primary screen, stem cell growth factor project, biochemical, small-molecule microarray, fluorescence 635/667 (AID 1087).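 Note: score merges spot fluorescence at 667nm with spot signal to noise ratio.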 As to conditions: higher = more signal.
The subject of assay [11] is PRMT1 (protein arginine N-methyltransferase 1). As to the kind of experiment: small molecules binding arginine methyltransferase PRMT1 – biochemical, small-molecule microarray, 635 nm fluorescence, primary screen (AID 1088).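 Note: binding of Prmt1 protein to compounds spotted on small-molecule microarray slides.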 Particulars: higher = more signal.
A short description of assay [12]: growth effects on S. cerevisiae YJM789 – YJM789 clinical isolate, OD600, 24 h, basal, primary screen (AID 1089).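 Note: growth of clinical yeast isolate S. cerevisiae YJM 789 seeded 1000 cells per well; test concentration not given here.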 As to conditions: higher = more signal, called active from +8 up or from −8 down.
Assay [13] in a line: S. pombe growth modifiers, basal conditions – strain 972, OD600, 24 h, no modulator, primary screen (AID 1090).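 Note: basal condition with compound alone and no growth modifier present; test concentration not given here.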 As to conditions: S. pombe 972 growth, higher = more signal, called active from +8 up or from −8 down.
Assay [14] is described as follows: budding yeast growth modifiers under rapamycin – strain BY4716, OD600, 96 h, primary screen (AID 1091). Note: test concentration not given here. As to conditions: S. cerevisiae BY4716 + rapamycin, higher = more signal, called active from +8 up or from −8 down.
The target in assay [15] is Torsin-1A-interacting protein 2 (Homo sapiens) (UniProt Q8NFQ8). As to the kind of experiment: small molecules binding lysate-expressed LULL1 – cell lysate, human LULL1 lysate, 635/667 nm fluorescence, primary screen (AID 1092).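 Note: score merges per-feature 667 nm fluorescence with signal-to-noise.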 As to conditions: small-molecule microarray, hLULL1 lysate binding, 635 nm fluorescence; higher = more signal.
Chain of Torsin-1A-interacting protein 2 (Homo sapiens) (Q8NFQ8 whole entry, looked up): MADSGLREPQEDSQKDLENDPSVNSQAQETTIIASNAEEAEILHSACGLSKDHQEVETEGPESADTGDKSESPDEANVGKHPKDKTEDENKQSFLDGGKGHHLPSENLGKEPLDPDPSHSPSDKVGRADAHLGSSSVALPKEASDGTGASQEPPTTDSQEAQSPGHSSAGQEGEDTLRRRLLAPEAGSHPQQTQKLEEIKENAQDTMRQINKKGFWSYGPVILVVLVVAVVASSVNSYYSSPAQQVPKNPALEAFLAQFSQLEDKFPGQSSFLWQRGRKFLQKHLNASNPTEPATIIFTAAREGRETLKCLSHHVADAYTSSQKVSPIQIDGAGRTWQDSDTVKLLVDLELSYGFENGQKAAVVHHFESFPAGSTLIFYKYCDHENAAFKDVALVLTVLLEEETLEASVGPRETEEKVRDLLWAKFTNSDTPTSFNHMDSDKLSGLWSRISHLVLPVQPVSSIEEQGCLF
Assay [16] is described as follows: optical density change of DRC41 E. coli – strain DRC41, OD650, 24 h, E. coli filamentation project, primary screen (AID 1093).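 Note: MC1000 strain lacking acrAB efflux and sulA so SOS filamentation is blocked; test concentration not given here.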 As to conditions: E. coli DRC41 growth, higher = more signal, called active from +8 up or from −8 down.
The nature of assay [17]: probe aLefty2 binding to arrayed compounds – biochemical, biotinylated probe, 635/667 nm fluorescence, primary screen (AID 1094).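 Note: score merges spot fluorescence near 667 nm with spot signal-to-noise ratio.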 Particulars: small-molecule microarray, higher = more signal.
The subject of assay [18] is Noggin (protein binding on small-molecule microarray). As to the kind of experiment: small molecules binding Noggin protein – biochemical, 635/667 nm fluorescence, primary screen (AID 1095).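 Note: score merges 667 nm feature fluorescence with signal to noise over triplicate slides.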 As to conditions: 635 nm fluorescence, higher = more signal.
Assay [19] has as its target Neurogenic locus notch homolog protein 3 (Homo sapiens) (UniProt Q9UM47). As to the kind of experiment: small molecules binding NOTCH3 protein – biochemical, 635/667 nm fluorescence, primary screen (AID 1096). Particulars: small-molecule microarray, 635 nm fluorescence, higher = more signal.
Assay [20] can be described thus: probe aEGFR binding to arrayed compounds – biochemical, biotinylated probe, 635/667 nm fluorescence, primary screen (AID 1097).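 Note: probe is a biotinylated anti-EGFR antibody binding compounds printed on slides; score combines fluorescence near 667 nm and signal to noise of each spot.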 Particulars: small-molecule microarray, higher = more signal.

From PubChem BioAssay come the findings set out here.

Active and inactive are the calls of the source.

Chain of Neurogenic locus notch homolog protein 3 (Homo sapiens) (Q9UM47 whole entry, looked up): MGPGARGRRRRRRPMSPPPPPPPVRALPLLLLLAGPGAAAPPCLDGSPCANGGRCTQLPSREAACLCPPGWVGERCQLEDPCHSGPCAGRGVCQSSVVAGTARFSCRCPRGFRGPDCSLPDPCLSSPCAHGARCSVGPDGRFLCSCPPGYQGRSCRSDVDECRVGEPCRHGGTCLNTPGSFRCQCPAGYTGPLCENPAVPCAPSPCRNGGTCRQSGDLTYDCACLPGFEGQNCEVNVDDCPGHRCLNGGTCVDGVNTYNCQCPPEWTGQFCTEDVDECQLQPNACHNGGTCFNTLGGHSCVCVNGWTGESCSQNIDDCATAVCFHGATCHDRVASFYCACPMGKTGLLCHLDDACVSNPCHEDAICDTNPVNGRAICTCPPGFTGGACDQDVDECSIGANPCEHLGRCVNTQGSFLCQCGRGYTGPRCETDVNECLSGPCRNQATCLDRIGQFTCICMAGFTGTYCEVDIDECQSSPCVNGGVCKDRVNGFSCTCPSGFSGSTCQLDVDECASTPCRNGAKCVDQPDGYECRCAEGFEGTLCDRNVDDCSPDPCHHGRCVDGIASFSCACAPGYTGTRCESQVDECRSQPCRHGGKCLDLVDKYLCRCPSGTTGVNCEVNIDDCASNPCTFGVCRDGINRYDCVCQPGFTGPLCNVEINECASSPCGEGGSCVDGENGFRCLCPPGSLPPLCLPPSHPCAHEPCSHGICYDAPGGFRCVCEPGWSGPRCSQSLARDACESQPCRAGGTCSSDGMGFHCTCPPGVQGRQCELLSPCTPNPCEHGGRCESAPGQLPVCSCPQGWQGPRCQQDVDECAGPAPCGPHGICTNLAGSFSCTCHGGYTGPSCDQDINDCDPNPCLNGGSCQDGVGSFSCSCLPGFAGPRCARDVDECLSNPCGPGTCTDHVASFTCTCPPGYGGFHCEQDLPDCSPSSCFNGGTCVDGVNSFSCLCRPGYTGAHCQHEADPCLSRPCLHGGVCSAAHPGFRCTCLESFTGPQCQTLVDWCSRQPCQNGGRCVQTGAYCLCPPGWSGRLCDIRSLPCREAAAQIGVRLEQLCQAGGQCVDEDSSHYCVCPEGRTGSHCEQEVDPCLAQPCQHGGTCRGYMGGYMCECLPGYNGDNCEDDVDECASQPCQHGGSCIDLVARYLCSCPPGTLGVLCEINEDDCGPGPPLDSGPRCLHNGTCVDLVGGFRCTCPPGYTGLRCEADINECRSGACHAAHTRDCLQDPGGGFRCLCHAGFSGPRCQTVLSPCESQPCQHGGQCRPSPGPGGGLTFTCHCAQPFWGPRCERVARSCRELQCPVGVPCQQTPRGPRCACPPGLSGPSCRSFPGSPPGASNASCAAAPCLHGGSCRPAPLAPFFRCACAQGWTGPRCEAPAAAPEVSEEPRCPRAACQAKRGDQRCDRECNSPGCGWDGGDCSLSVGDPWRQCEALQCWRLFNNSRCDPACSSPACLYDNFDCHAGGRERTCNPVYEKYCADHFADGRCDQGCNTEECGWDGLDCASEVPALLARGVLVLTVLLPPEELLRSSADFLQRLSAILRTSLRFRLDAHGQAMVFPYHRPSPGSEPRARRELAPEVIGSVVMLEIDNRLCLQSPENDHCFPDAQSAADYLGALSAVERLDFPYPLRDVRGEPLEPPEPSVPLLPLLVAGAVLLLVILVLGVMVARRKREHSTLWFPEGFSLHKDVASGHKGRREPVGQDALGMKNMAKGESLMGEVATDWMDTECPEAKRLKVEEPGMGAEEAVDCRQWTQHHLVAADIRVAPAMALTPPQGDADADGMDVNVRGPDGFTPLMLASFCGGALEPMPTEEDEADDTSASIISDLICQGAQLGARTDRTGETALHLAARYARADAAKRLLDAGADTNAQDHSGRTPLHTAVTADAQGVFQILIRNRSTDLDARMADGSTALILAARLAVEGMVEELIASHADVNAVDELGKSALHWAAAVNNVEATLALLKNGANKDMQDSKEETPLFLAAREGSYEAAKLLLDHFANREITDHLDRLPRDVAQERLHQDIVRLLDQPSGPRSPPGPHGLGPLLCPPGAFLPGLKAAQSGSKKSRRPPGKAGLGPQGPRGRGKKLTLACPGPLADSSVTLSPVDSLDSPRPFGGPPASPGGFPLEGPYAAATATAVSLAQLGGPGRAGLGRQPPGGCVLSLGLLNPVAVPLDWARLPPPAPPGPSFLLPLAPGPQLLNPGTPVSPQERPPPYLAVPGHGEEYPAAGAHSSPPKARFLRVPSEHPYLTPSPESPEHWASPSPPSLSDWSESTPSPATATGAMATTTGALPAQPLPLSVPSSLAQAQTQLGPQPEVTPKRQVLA

On to `O=C1OCC=C[C@H]2OC34C=CCN(Cc5ccccc5)C(=O)[C@H]3N(CCCCCO)C(=O)[C@@H]4[C@@H]12` (stereo not given in full), for which the composite z-score in assay [1] is 1.67; in assay [2] it was -0.0288; in assay [3], -0.187; in assay [4], -0.179; in [5], -1.38; in [6], 1.13. Also, the composite z-score in assay [7] is 0.631; in assay [9], -0.594; in assay [10] it was -0.216; in assay [11] it was -0.702; in assay [15], 1.06; in assay [17] it was 0.0282. Also, the composite z-score in assay [18] was -1.5; in [19], -0.911; in assay [20] it was -0.358. The z-score in assay [8] is 0.443 (inactive); in assay [12], -0.524 (inactive); in [13] it was -1.06 (inactive); in [14] it was -0.368 (inactive); in assay [16] it was 2.33 (inactive).

For `CO[C@@H]1COC(=O)CC=C[C@H](C)COC(=O)[C@H](Cc2ccccc2)NC(=O)CC=C[C@H]1C`, the composite z-score in [1] is -1.68; in assay [2], 1.69; in assay [3], -0.265; in [4], -0.416; in assay [5] it was -1.04; in [6], -0.409. Further, the composite z-score was 0.517 in assay [7]; -0.515 in [9]; -0.179 in assay [10]; 1.48 in assay [11]; -0.844 in assay [15]; -0.399 in assay [17]. Further, the composite z-score in assay [18] is 1.6; in assay [19] it was 0.202; in assay [20] it was -0.0773. Moreover, the z-score was -0.533 (inactive) in assay [8]; -0.346 (inactive) in assay [12]; -0.867 (inactive) in [13]; -1.61 (inactive) in assay [14]; -0.0298 (inactive) in [16].

Take `COc1ccc(-c2cc3c(c(-c4ccccc4)n2)[Si](C(C)C)(C(C)C)O[C@H]3c2ccccc2)cn1`: the composite z-score was -0.248 in [1]; 0.0094 in assay [2]; -0.106 in assay [3]; 0.144 in [4]; 0.241 in [5]; 0.0264 in assay [6]. Moreover, the composite z-score was 0.335 in assay [7]; -0.116 in [9]; 0.316 in assay [10]; 1.11 in assay [11]; 0.965 in assay [15]; -0.132 in assay [17]. For the same compound, the composite z-score turned out to be 0.47 in [18], 0.596 in assay [19] and 0.0215 in assay [20]. Also, the z-score in [8] was -0.68 (inactive); in [12], -0.136 (inactive); in assay [13] it was -0.572 (inactive); in [14], -0.0946 (inactive); in assay [16], -1.03 (inactive).

On to `NC(=O)NCC#Cc1ccc2c(c1)[C@]1(C(=O)N2)[C@H](C(N)=O)[C@H]2C(=O)O[C@H](c3ccccc3)[C@H](c3ccccc3)N2[C@@H]1c1ccccc1OCCO`, for which the composite z-score was found to be 0.163 in [1]; 0.494 in assay [2]; 0.0143 in [3]; 0.0467 in [4]; 0.335 in [5]; 0.221 in assay [6]. The composite z-score in assay [7] was -0.0706; in assay [9], 0.597; in [10], -0.0645; in assay [11] it was 1.22; in assay [15], 1.04; in [17], 0.129. In addition, the composite z-score in assay [18] was 0.546; in [19] it was 1.11; in assay [20], -0.151. The z-score in [8] was -0.317 (inactive); in assay [12] it was 0.592 (inactive); in [13] it was 0.742 (inactive); in [14] it was 0.804 (inactive); in [16], -0.829 (inactive).

As to `C=CCC(OC(C)=O)[C@@H]1[C@@H](N(Cc2ccc(-c3ccccc3)cc2)C(=O)c2ccc(C)cc2)c2cc(OCCCO)ccc2N1C(=O)c1ccc(-c2ccccc2)cc1` (stereo not given in full), the composite z-score in assay [1] was -0.0264; in assay [2] it was -0.192; in [3] it was -0.006; in [4], 0.0126; in [5] it was -0.245; in [6], -0.0564. The composite z-score in [7] is -0.538; in [9], 0.186; in assay [10], -0.405; in [11], -0.173; in assay [15], 0.554; in [17], 0.0026. For the same compound, the composite z-score in assay [18] is -0.404; in [19], -0.532; in assay [20], 0.039. Besides, the z-score in assay [8] was -2.08 (inactive); in assay [12], -3.23 (inactive); in assay [13], -1.88 (inactive); in assay [14], -1.75 (inactive); in [16], 0.65 (inactive).
